# Sampled rows, rich in hits. Any-hit rate of the full collection: about 27%.
# Cav32 inh = Cav3.2 calcium influx blockers – cell-based, Fluo-4 calcium fluorescence, FDSS, MLSMR library, primary screen | AID 449739, 2010 | hit rate 4% among 100,000 | Voltage-dependent T-type calcium channel subunit alpha-1H (Homo sapiens), O95180 | Cav3.2-expressing cells; active compounds read low | B-score at 10 µM;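 active = single-dose well whose peak fluorescence ratio is a statistical outlier from its plate by either plate-standardised score or position-corrected B-score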
# CYP2C9 activ = human CYP2C9 activators, primary screen, biochemical, luminescence; hit rate 1.4% among 96,000; Cytochrome P450 2C9 (Homo sapiens), P11712; recombinant CYP2C9, luciferin-H conversion; active compounds read high; factor 1 = untreated enzyme, 0 = blocked; activation factor at 5 µM; AID 1024, 2008;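 active = activation factor of 2 or more for CYP2C9 at a 5 µM dose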;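 note: 0 = sulfaphenazole-blocked wells and 1 = vehicle-only wells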
# CYP2C9 inh = blockers of cytochrome P450 2C9 activity – biochemical, luminescence, ADME assay, primary screen | P11712 | CYP2C9 Supersomes, luciferin-H conversion | inhibition, % at 5 µM | hit rate 20% among 96,000;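 active = blocking of liver enzyme CYP2C9 beyond about 50% at 5 µM, limit read from the data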
# CYP2C19 inhib = blockers of cytochrome P450 2C19 activity – biochemical, luminescence, ADME assay, primary screen; P33261; CYP2C19 Supersomes, luciferin-H EGE luminescence, 30 min; inhibition, % at 5 µM; hit rate 21% among 96,000; AID 778, 2007;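 active = CYP2C19 inhibition above a set limit at 5 µM in the primary screen, cut at about 50% in these data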;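 note: plate controls were negative control wells for no effect and 2.5 mM tranylcypromine positive control for full effect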
# Target sequence (P33261 whole entry, looked up): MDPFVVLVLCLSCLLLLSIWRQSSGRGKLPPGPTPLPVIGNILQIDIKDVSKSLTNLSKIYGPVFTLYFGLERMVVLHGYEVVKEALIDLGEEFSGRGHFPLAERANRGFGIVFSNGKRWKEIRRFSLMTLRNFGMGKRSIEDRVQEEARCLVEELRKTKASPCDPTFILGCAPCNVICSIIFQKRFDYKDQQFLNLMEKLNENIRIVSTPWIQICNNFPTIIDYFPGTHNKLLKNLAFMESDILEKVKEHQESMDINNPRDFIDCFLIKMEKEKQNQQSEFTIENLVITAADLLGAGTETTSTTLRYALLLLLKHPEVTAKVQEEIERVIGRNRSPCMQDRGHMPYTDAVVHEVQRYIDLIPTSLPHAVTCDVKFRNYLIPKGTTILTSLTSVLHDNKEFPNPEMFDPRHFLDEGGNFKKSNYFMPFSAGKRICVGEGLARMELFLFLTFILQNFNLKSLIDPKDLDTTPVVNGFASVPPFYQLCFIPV
# CYP2C19 activ = human CYP2C19 activators, primary screen, biochemical, luminescence. recombinant CYP2C19, luciferin-H EGE luminescence; active compounds read high; 0 = fully inhibited enzyme, 1 = untreated enzyme. activation factor at 5 µM. Cytochrome P450 2C19 (Homo sapiens), P33261. 96,000 tested, under 10 active;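 active = activation factor of at least 2 at 5 µM in the primary screen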;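 note: 0 = wells with 2.5 mM tranylcypromine and 1 = vehicle-only wells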
# PTK2B oligo ant = antagonists of Pyk2 self-association, primary screen, Q293 cells, FERM NanoBiT luminescence, HTS; Protein-tyrosine kinase 2-beta (Homo sapiens), Q14289; active compounds read low; z-score (the deposit names both 25 µM and 10 µM); hit rate 0.83% among 99,000; AID 1347419, 2020;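 active = Z-score of -3 or lower, scaled per plate to the spread of control and sample wells; inactive = z-score above -3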;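 note: negative z-score means lost luminescence so less FERM oligomerization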
# The depositor's hits bear a star; x = no result shown.
SMILES,Cav32 inh,CYP2C9 activ,CYP2C9 inh,CYP2C19 inhib,CYP2C19 activ,PTK2B oligo ant
COCCCNC(=O)CSC1=Nc2ccccc2C2=NC(CC(=O)NCc3ccccc3)C(=O)N12 (centres undefined),-2,0.8,22,4,1,0.36
Cc1nc(SCC#N)c2c(C)c(C)sc2n1,-0.11,1.2,-18,-12,1.1,0.67
O=C(Nc1nnc(C2CC2)s1)c1cccc(S(=O)(=O)N2CC(c3ccccc3)CC2=O)c1 (centres undefined),-0.7,0.8,24,1,1,x
CCOC(=O)c1c(C)[nH]c(C(=O)COC(=O)C2CC2C)c1C (centres undefined),0.003,0,98*,73*,0.3,0.08
O=C(N/N=C/c1cccc(Oc2ccc([N+](=O)[O-])cc2[N+](=O)[O-])c1)c1cncc(Br)c1,2.3,x,x,x,x,-1.4
CC(=O)Cc1nsc(NC(=O)c2c(-c3ccccc3Cl)noc2C)n1,0.57,0.2,75*,1,1,-0.18
COc1cc(OC)c(NC(=O)CCNC(=O)Cn2cnc3ccccc3c2=O)cc1Cl,-1.1,0.7,30,-13,1.1,0.5
Cc1csc2ncc(C(=O)NCc3ccc4c(c3)OCO4)c(=O)n12,-0.02,0.9,12,36,0.6,x
COc1cccc(-c2nc(CS(=O)(=O)c3ccccc3)no2)c1,x,0.7,32,43,0.6,0.73
O=c1c2ccccc2cnn1-c1ccc(Cl)cc1,1.3,0.9,10,14,0.9,-0.11
O=C(NCCSCc1ccco1)Nc1cccc(Cl)c1,-4.5*,0.7,33,64*,0.4,-0.59
Cc1ccc(C)c(NC(=O)c2nc(-c3ccccc3)n(-c3ccccc3)n2)c1,-5.8*,0.3,71*,79*,0.2,-3
CCOC(=O)c1ccc(NC(=O)CSc2nnnn2CCCO)cc1,-0.35,0.6,44,58*,0.4,-0.45
Cc1ccc(NC(=O)COC(=O)c2ccc3c(c2)NC(=O)C2CCCN32)cc1 (centres undefined),-0.48,0.8,20,16,0.8,0.19
COc1ccccc1N1CCN(C(c2cc3cc(C)ccc3[nH]c2=O)c2nnnn2C2CCCC2)CC1 (centres undefined),-1.3,1.2,-18,24,0.8,0.55
COc1cc(C2NC(=O)NC(C)=C2C(=O)OC2CCCCC2)cc(Br)c1O (centres undefined),-1.4,0,96*,79*,0.2,-1.2
CCc1nnc(NC(=O)CSc2nnc3ncccn23)s1,0.46,0.6,35,68*,0.3,-0.46
COc1ccc(N(CC(=O)NN=C2CCCCCCC2)S(=O)(=O)c2ccccc2)cc1,0.1,0.6,43,32,0.7,-0.68
CCOc1ccc(CCNC(=O)COC(=O)c2nc3nc(C)cc(C)n3n2)cc1OCC,x,x,x,x,x,-0.45
COc1ccc(NC(=O)c2ccc(NS(=O)(=O)c3c(C)noc3C)cc2)cc1OC,-0.049,0.8,22,7,0.9,-0.91
CC(C)C(C(=O)Nc1nccs1)c1ccccc1 (centres undefined),-4.6,0.5,52*,68*,0.3,0.23
COc1ccc(Br)cc1C(=O)Nc1ccc(O)cc1,-1,3.1*,-205,46,0.5,-0.28
COc1ccccc1CNC(=O)CN(c1ccc(C)cc1)S(=O)(=O)c1c(C)n[nH]c1C,-1.8,0.3,67*,67*,0.3,-2.3
O=C(Nc1cccc2c1[nH]c1ccccc12)C(F)(F)F,-0.83,x,x,x,x,0.12
COc1ccc2c(C)c(C(=O)NCC(C)O)oc2c1OC (centres undefined),-0.033,1,4,5,0.9,1.5
CCOc1cc(S(=O)(=O)N2CCN(CC)CC2)ccc1Cl,0.014,2.3*,-134,65*,0.4,-0.46
COc1ccc(C2CC(c3cccs3)=NN2C(=O)CSC2=NN3CCCC(=O)N=C3S2)cc1 (centres undefined),-0.029,0.7,25,3,1,x
CC1=NCCN1S(=O)(=O)c1cc(Cl)ccc1Cl,-0.25,2.8*,-178,51*,0.5,0.01
Cc1sc2nc(SCC(=O)C(C)(C)C)n(Cc3ccco3)c(=O)c2c1C,-0.81,0.3,73*,12,0.9,-0.06
CN(CCCNC(=O)c1cn(C)c2ccc(S(=O)(=O)N(C)C)cc2c1=O)c1ccccc1,1.4,0.4,60*,23,0.8,x
